HepG2 tox = HepG2 cytotoxicity, counter-screen for TGF-b inhibitors; HepG2 CAGA-GFP viability, ATP luminescence, 18 h; Potency, µM (highest dose often 46.1 µM), inactives show top-dose activity change, negative = cytotoxicity, actives largely listed as cytotoxic; hit rate 0.76% among 410,000; also: potency is read from the fitted curve at half-maximal effect
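CellTiter-Glo luminescence gave cytotoxicity after 18 hours at 37 degrees C. The cells were HepG2 CAGA-GFP in 1% FBS DMEM, stimulated with 500 pg/mL TGF-beta after compound addition. %Activity was normalised to no-cell wells (complete cell-killing) and DMSO (no toxicity), and curves were fitted and classified.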
DT40 TDP1 CPT = growth inhibition of DT40 Tdp1-/-;hTDP1 cells with camptothecin (screen for TDP1 inhibitors) | chicken DT40 Tdp1-/-;hTDP1 cells + 20 nM CPT, ATP luminescence, 48 h | Potency, µM (titrated, usually from 46.2 µM), for the others: at the top dose activity change, negative = growth inhibition, actives largely listed as inhibitors | hit rate 12% among 420,000 | AID 686979; also: potency is read from the fitted curve at half-maximal effect; % is scaled to controls: 0 for no effect and ±100 for the full control effect; nearly all actives have a fitted effect of over 55% in size
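Chicken DT40 Tdp1-/- cells complemented with human TDP1, 400 cells/well, exposed to compounds plus 20 nM camptothecin for at least 48 h at 37 C; viability read as ATP content by CellTiter-Glo luminescence.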
IL-1B inflam inh = inhibitors of inflammasome signaling (IL-1 beta secretion); activity change, % at 57.5 µM; THP-1 LPS/ATP IL-1B secretion, AlphaLISA, 16 h; active compounds read low; hit rate 4.7% among 360,000; in the data active = activity change below about -50%; inconclusive = mostly about -30% to -49%; also: % is scaled to controls: 0 for no effect and ±100 for the full control effect
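THP-1 cells pretreated 1 hr with compounds (up to 57.5 uM final), then stimulated with LPS (250 ng/mL final) plus ATP (1.25 mM final); secreted IL-1B measured by AlphaLISA after 16 hr, decreased signal indicating inhibition.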
TDP1 cell noCPT = qHTS for Inhibitors of human tyrosyl-DNA phosphodiesterase 1 (TDP1): qHTS in cells in absence of CPT; DT40 Tdp1-/- hTDP1 cells, no CPT, ATP luminescence, 48 h; Potency, µM (titrated, usually from 46.2 µM), without a hit: top-dose activity change, negative = growth inhibition, most hits filed as inhibitors; hit rate 15% among 420,000; AID 686978, 2013; also: potency is read from the fitted curve at half-maximal effect; % is scaled to controls: 0 for no effect and ±100 for the full control effect; nearly all actives have a fitted effect of over 55% in size
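Chicken DT40 Tdp1-/- cells stably complemented with human TDP1 were seeded at 400 cells/well with DMSO in place of 20 nM camptothecin. After compound pinning, cells grew at least 48 hr at 37 °C; viability read by CellTiter-Glo luminescence.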
ASM inhibitor = inhibitors of human secretory acid sphingomyelinase. P17405. placental ASM, HMU-PC fluorogenic substrate, 60 min. Potency, µM (series often up to 57.5 µM), for the others: at the top dose activity change, negative = inhibition, most hits filed as inhibitors. hit rate 0.006% among 340,000; also: potency is read from the fitted curve at half-maximal effect
Target sequence (P17405 47-631 limits assumed): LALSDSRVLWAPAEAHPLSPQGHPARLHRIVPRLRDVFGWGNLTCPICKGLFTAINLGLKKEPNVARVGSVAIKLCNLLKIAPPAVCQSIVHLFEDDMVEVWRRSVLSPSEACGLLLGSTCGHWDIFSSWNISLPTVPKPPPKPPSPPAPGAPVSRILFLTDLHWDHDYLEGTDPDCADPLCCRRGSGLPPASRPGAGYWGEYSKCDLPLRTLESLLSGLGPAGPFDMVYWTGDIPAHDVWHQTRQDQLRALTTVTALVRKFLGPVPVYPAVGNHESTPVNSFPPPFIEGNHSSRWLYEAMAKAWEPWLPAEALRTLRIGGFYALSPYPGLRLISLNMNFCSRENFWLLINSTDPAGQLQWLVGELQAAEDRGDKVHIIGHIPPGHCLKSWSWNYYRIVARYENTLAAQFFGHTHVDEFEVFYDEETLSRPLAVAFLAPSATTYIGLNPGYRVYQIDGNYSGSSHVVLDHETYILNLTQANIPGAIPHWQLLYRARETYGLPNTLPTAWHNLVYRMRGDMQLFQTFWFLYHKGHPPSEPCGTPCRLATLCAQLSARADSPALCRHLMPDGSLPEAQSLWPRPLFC
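HMU-PC0 cleavage (9 uM final) by human placental ASM, 60 min at 37 °C following 10 min compound exposure at RT; stopped at pH 10, fluorescence Ex 386/Em 447 nm.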
TGFb SMAD3 inh = blocks TGF-b signaling. AID 588855. Potency, µM (series often up to 46.1 µM), for the others: at the highest dose activity, negative = inhibition, usual class: inhibitors. hit rate 1.2% among 410,000. HepG2 CAGA-GFP TGF-b/SMAD3 reporter, GFP fluorescence, 18 h; TGF-beta stimulated, 500 pg/mL final; also: potency is read from the fitted curve at half-maximal effect; % is scaled to controls: 0 for no effect and ±100 for the full control effect; nearly all actives have a fitted effect of over 65% in size
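HEPG2 CAGA-GFP, 1000 cells/well; 2 h settle, 37 C; cpd via pin tool; TGF-b 500 pg/mL final; 18 h, 37 C; GFP imaging ex488/em500-530; %Activity normalised to -TGF-b and +DMSO controls; CRC fit, curve class.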
The depositor's hits bear a star; i = inactive; ? = inconclusive; . = no result given; ! = repeats disagree. Sampled rows, rich in hits. Any-hit rate of the full collection: about 19%. Unless noted, calls follow the shape of the dose curve; as a rule, active = well fitted curve in the direction sought with a large enough effect; inconclusive = small, poorly fitted or top-dose-only effect, or another doubt; inactive = no such curve, though single readings can be large; an effect the other way counts as inactive or inconclusive.

SMILES	HepG2 tox	DT40 TDP1 CPT	IL-1B inflam inh	TDP1 cell noCPT	ASM inhibitor	TGFb SMAD3 inh
CCSc1ccccc1C(=O)Nc1nc2ccccc2c(=O)[nH]1	-1.4%	?	5.6	20.6µM*	-3.4%	13.0%
COC(=O)COc1ccc(Oc2nc(NC(C)(C)C)nc(N3CCOCC3)n2)nn1	0.5%	-23.4%	.	-5.4%	.	7.5%
Cc1ccccc1CS(=O)(=O)c1cnc2ccccc2n1	-23.9%	?	-119.4*	29.1µM*	3.4%	?
CCOc1ccc(-c2nn(CC(=O)NC3CCCC3)c3c2cnc2ccc(C)cc23)cc1	-4.4%	-2.5%	.	2.7%	.	10.4%
Cc1ccc(NC(=S)N(CCCN2CCOCC2)Cc2cccnc2)cc1C	-3.2%	1.2%	2.9	-10.5%	-0.1%	0.0%
Cc1ccc(NC(=O)C[n+]2cc(-c3ccccc3)n3c2CCC3)cc1	2.1%	-1.4%	0.0	?	1.5%	9.3%
CCCCOc1c(Br)cc(CNCCCN2CCOCC2)cc1OC	-16.7%	?	-66.0*	13µM*	-1.0%	29.3%
COC(=O)c1sccc1S(=O)(=O)N1CCN(c2ccc(C(C)=O)cc2)CC1	-31.5%	-25.8%	.	-28.0%	.	-2.1%
Cc1cc(C)cc(NC(=O)CSc2nc3c(c(=O)n2C)SC(C)C3)c1 (stereo unspecified)	-3.6%	-28.5%	7.8	-22.0%	6.0%	-1.5%
CCCNC(=O)c1oc2ccc3c(c2c1C)C(=O)CC(C)(C)O3	-15.1%	-17.3%	?	?	19.9%	-0.2%
COc1ccc(-c2cc3nc(C)c(CCC(=O)NC(C)c4ccccc4)c(C)n3n2)c(OC)c1 (stereo unspecified)	-23.9%	-23.3%	.	?	.	?
Cc1ccccc1NS(=O)(=O)c1ccc(C(=O)N2CCCCCC2)cc1	-26.0%	?	2.3	?	7.2%	-24.5%
COc1cccc(OCCNCc2ccccc2)c1	-22.2%	?	-18.7	18.4µM*	1.4%	-9.0%
CC(C)Oc1ccc(CNC(=O)CCC(=O)N2CCSc3ccccc32)cc1	-26.5%	-6.6%	3.3	?	-0.8%	?
Cc1ccc(-c2cn(-c3ccccc3)c(SCC(=O)NC3CCS(=O)(=O)C3)n2)cc1C (stereo unspecified)	1.7%	?	6.0	?	-1.8%	0.5%
COc1cccc(NC(=O)C2(C)CCN2Cc2ccc(-c3ccccc3)o2)c1 (stereo unspecified)	-4.5%	?	-8.3	?	.	?
O=S(=O)(/N=C(/Sc1ccc(Cl)cc1)c1ccccc1)c1ccccc1	2.8%	10µM*	.	14.1µM*	.	3.4%
N#Cc1nc(-c2ccc(COc3ccc(Cl)cc3)o2)oc1N1CCCCC1	-1.5%	?	.	?	.	-16.8%
O=C(/C=C\c1ccco1)Nc1nc(-c2ccc3ccccc3c2)cs1	-10.3%	?	-72.3*	?	-15.8%	-7.2%
O=C(COC(=O)c1ncc(Cl)c(Cl)c1Cl)Nc1ccc(Cl)cn1	1.41µM*	-9.4%	4.3	-8.6%	-0.9%	-11.5%
C=CCC[C@@H](Cc1ccc(F)cc1)C(=O)OC[C@@H](NC(=O)[C@@H](CC=C)CC(=O)N[C@@H](CO)Cc1ccccc1)C(C)(C)C	-0.9%	23.1µM*	?	?	-0.6%	?
Cc1ccc(S(=O)(=O)N2CCC(C(=O)NCc3ccncc3)CC2)cc1	20.0%	-3.4%	-5.5	-7.8%	0.9%	1.6%
CCOC(=O)N1CCN(C(=O)c2ccc3c(c2)sc2nc(-c4ccc(OC)cc4)cn23)CC1	-4.8%	?	-20.6	23.1µM*	-14.6%	0.0%
CCn1c(SCC(=O)Nc2ccccc2C)nc2nc3c(cc2c1=O)COC(C)(C)C3	-0.8%	?	?	10.3µM*	-3.3%	-1.5%
CCn1c(SCC(=O)Nc2ccc(Cl)cc2)nc2nc3c(cc2c1=O)CCCC3	-5.2%	?	-64.0*	?	-12.6%	-5.3%
SMILES	HepG2 tox	DT40 TDP1 CPT	IL-1B inflam inh	TDP1 cell noCPT	ASM inhibitor	TGFb SMAD3 inh
C/C(=N/Nc1nc(-c2ccccc2)cc(-c2ccc(F)cc2)n1)c1cccc(N)c1	-47.9%	?	-61.0*	?	-7.4%	?
O=C1C(=O)N(CCN2CCOCC2)C(c2ccc([N+](=O)[O-])cc2)/C1=C(/O)c1ccc2c(c1)OCO2 (stereo unspecified)	0.0%	-1.2%	i	-7.8%	-2.4%	1.1%
O=C(Nc1cccc(F)c1)N1CC2(CCN(C(=O)c3cccc(F)c3)CC2)C1	.	-5.3%	.	-23.9%	.	.
COC(=O)c1ccc(CNC(=O)COC(=O)c2cccs2)cc1	12.2%	3.5%	12.9	-26.6%	-2.9%	10.5%
COc1ccc(/C=C/C(=O)Nc2cccc(S(=O)(=O)NC3=NCCCCC3)c2)cc1	-13.6%	?	0.0	23.1µM*	-0.7%	1.2%
COc1cccc(CC(=O)NC2CCCN(Cc3ccc(Cl)cc3)C2)c1 (stereo unspecified)	5.3%	?	-7.8	?	-1.8%	-20.2%
Cc1ccc(CNC(=O)C2CCN(S(=O)(=O)Cc3ccccc3)CC2)cc1	7.4%	-4.6%	.	-7.0%	.	0.1%
Cc1nc(CC(=O)Nc2cc(Cl)ccc2C)cs1	-1.3%	-0.8%	.	-4.8%	.	-0.6%
Cc1cc(C)cc(NC(=O)c2cc(C)n(Cc3cccs3)c2C)c1	-17.1%	29.1µM*	-9.0	18.4µM*	1.8%	-10.4%
COc1cc2c(cc1NS(=O)(=O)c1cccc(C#N)c1)n(C)c(=O)n2C	-8.0%	20.6µM*	.	?	.	5.7%
COc1ccc(CS(=O)(=O)/C(Cl)=C(/Cl)C(=O)Nc2ccc(OC)nc2)cc1	-106.9%	0.581µM*	-120.4*	0.581µM*	-5.6%	?
O=C(COC(=O)/C=C/c1cccc(C(F)(F)F)c1)Nc1ccc(Cl)cn1	-13.3%	-2.0%	9.7	18.3%	3.7%	-4.8%
Cn1c(-c2c(N)n(-c3ccccc3)c3nc4ccccc4nc23)nc2ccccc21	-33.6%	11.6µM*	0.0	?	30.9%	-13.9%
Cn1c2ccccc2c2nnc(SCC(=O)NC3CC3)nc21	1.3%	-2.2%	-3.8	-23.0%	0.0%	24.6%
CCCCC1=CC2=CC(=O)C(C)(OC(=O)CC)C(=O)C2=CN1Cc1ccc(OC)cc1 (stereo unspecified)	-18.4%	25.9µM*	40.3	13µM*	53.3%	?

High-throughput results: PubChem BioAssay, National Center for Advancing Translational Sciences (NCATS)
